MITF inh – MITF inhibitors, primary screen, biochemical, AlphaScreen, human; hit rate 0.91% among 650,000; AID 1259374, 2018; AlphaScreen MITF homodimerization, bead proximity signal; Microphthalmia-associated transcription factor (Homo sapiens), O75030; inhibition, % at 2.6 µM; in the data active = inhibition above about 50%;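 also: 0% = vehicle wells with protein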
FBW7 activator – FBW7 E3 ligase activators, primary screen, biochemical, AlphaScreen, human. normalized activity (activation), % at 26.1 µM. AlphaScreen FBW7–phospho-cyclin E peptide binding, activator screen. F-box/WD repeat-containing protein 7 (Homo sapiens), Q969H0. hit rate 0.13% among 650,000; in the data active = normalized activity above about 1.9%;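 also: purified mutant Fbw7 with reduced substrate affinity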
Target sequence (Q969H0 whole entry, looked up): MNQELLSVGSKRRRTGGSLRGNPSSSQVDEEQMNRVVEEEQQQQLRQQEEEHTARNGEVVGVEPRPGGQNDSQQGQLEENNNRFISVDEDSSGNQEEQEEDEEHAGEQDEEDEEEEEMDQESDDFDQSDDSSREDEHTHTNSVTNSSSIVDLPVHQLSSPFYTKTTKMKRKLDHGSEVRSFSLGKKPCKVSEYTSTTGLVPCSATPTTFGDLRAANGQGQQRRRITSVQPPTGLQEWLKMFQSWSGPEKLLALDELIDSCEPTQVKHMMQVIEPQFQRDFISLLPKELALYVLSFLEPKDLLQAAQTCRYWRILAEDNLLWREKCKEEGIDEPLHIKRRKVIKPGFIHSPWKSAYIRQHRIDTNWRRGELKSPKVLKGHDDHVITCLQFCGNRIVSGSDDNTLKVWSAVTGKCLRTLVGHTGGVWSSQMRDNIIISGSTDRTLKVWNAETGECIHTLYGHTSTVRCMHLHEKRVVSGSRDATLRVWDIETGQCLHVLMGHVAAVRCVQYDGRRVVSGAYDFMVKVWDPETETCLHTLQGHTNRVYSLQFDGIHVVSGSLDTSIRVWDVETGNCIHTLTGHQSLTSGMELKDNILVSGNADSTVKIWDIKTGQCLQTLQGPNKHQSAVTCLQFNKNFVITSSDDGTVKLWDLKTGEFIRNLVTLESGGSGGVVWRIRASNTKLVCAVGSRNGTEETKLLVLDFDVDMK
GPR151 ag – activators of human GPR151, primary screen, cell-based, PathHunter beta-arrestin, luminescence. hit rate 1% among 650,000. AID 1508602, 2020. PathHunter beta-arrestin GPR151 cells. G-protein coupled receptor 151 (Homo sapiens), Q8TDV0. activation, % at 11.2 µM; in the data active = activation above about 4.9%;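 also: 0% = median of compound wells and 100% = cells with positive control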
TEAD-YAP block – TEAD-YAP interaction inhibition, primary screen, TEAD-YAP interaction inhibitor project, luminescence, HEK-TIYL cells | TEAD-Gal4/YAP UAS-luciferase luminescence | inhibition, % at 9.12 µM | hit rate 1.4% among 640,000; in the data active = inhibition above about 32%;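 also: 0% = median of test compound wells and 100% = reference inhibitor wells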
MITF confirm – MITF inhibitors, retest of hits, confirmation, biochemical, AlphaScreen, triplicate. hit rate 16% among 4,700. AlphaScreen MITF homodimerization, biotin/His-MITF beads. shares compounds with MITF inh. inhibition, % at 2.6 µM;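 active = inhibition above a cutoff derived from the DMSO control wells, cut at about 28% in these data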;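 also: 0% = MITF dimer wells with DMSO only; inhibitors lower the bead chemiluminescence by keeping MITF from dimerizing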
AS interf DR – AlphaScreen optical interference compounds, dose response, counter-screen, biochemical, HTS. shares compounds with MITF inh. AlphaScreen optical interference counterscreen, cell-free. IC50, µM. hit rate 6% among 480; call rule not given here
AS interf ctr – AlphaScreen optical interference compounds, counter-screen for MITF inhibitor project, biochemical, triplicate | shares compounds with MITF inh | hit rate 7.6% among 4,700 | AID 1259376, 2018 | LysRS AlphaScreen counterscreen, signal interference | inhibition, % at 2.6 µM;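 active = inhibition above a cutoff derived from the DMSO control wells, cut at about 30% in these data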
The depositor's hits bear a star; nt = no result shown. In the library only some 3.5% were active in any assay of this set; here they are far more common.

SMILES | MITF inh | FBW7 activator | GPR151 ag | TEAD-YAP block | MITF confirm | AS interf ctr | others
S=c1oc(-c2ccc3c(c2)OCO3)nn1CN1CCCC1 | 9.0 | 0.0 | 1.8 | 3.9 | nt | nt
O=C(Nc1ccc(-c2cn[nH]c2)c(F)c1)C1COc2ccccc2O1 (configuration not stated) | 7.2 | 0.2 | 0.6 | -24.2 | nt | nt
Cc1nn(C(=O)c2cccs2)c(N)c1-c1ccccc1 | 6.1 | 0.0 | 1.3 | -68.8 | nt | nt
Cn1c(SCC(=O)O)nnc1-c1cnccn1 | 61.2* | -0.1 | 0.0 | -5.2 | 9.2 | 7.3
COc1ccc(/C=C/C(=O)N(Cc2ccccc2)Cc2ccccc2)cc1 | -2.3 | -0.1 | -0.1 | 1.1 | nt | nt
COc1cccc(OC)c1C(=O)N1CCN(Cc2ccccc2C)CC1 | 71.2* | 0.3 | -0.7 | 0.5 | 7.6 | -6.4
CCN1CCN(CC(=O)n2c(C)c(C)c3ccccc32)CC1 | 73.8* | -0.2 | -1.4 | -0.7 | -2.0 | -3.5
CC1(C)CC(=O)C2=C(C1)N(c1ccc(Br)cc1)C(N)=C(C#N)C2c1ccc(C(C)(C)C)s1 (configuration not stated) | 52.2* | 0.0 | -2.0 | -4.9 | 16.1 | -0.4
COc1cc(Nc2ncnc3sc4c(c23)CCCC4)cc(OC)c1 | 6.0 | 0.1 | 2.0 | -6.1 | nt | nt
CCC(C)NCCOCCOc1ccc(C)cc1OC (configuration not stated) | 53.9* | 0.0 | -0.6 | -6.2 | 4.8 | 11.8
CCC(C)C(NC(=O)CCn1nc(C)cc1C)c1nc2cccnc2n1C(C)C (configuration not stated) | -7.0 | 0.5 | -1.0 | 5.8 | nt | nt
COc1ccc(CNC(=O)N2CCN(CC(=O)c3ccco3)CC2)cc1OC | 53.8* | 0.4 | -0.4 | -10.0 | 13.1 | 19.8
Cc1ncc(CO)c(/C=N/NC(=S)Nc2ccc(F)cc2)c1O | 85.3* | -0.8 | -1.7 | -1.6 | 14.7 | 22.9
CCn1c(COc2ccc3c(c2)OCO3)nnc1SCC(=O)OC | -2.0 | 0.1 | 0.0 | 1.4 | nt | nt
CCC(C)NC(=O)c1cn(C)c2ccc(S(=O)(=O)N3CCC(C)CC3)cc2c1=O (configuration not stated) | -7.8 | 0.0 | -0.3 | 10.4 | nt | nt
COC(=O)Cc1c(C)c2ccc(OCC(N)=O)c(C)c2oc1=O | 73.0* | 0.1 | -0.6 | -2.2 | 11.6 | 9.8
CN1CCN(CC(=O)Nc2c3c(nc4ccccc24)CCCC3)CC1 | 60.2* | 0.1 | 1.2 | 1.8 | 3.7 | 13.2
Nc1c(C(=O)c2ccc(F)cc2)sc2nc(-c3ccccc3)cc(-c3ccccc3)c12 | -4.3 | 0.1 | 1.0 | 2.8 | nt | nt
COc1cc(Nc2nc(Nc3ccccc3)c3ncn(-c4ccccc4)c3n2)cc(OC)c1OC | 7.5 | 0.1 | 1.7 | -34.9 | nt | nt
COc1cc2nc(Nc3ccnn3C)nc(Nc3ccccc3)c2cc1OC | -11.1 | -0.1 | -0.4 | 1.8 | nt | nt
CC(C)NC(=O)C1CCN(Cc2cccc(Cl)c2Cl)CC1 | 53.5* | 0.4 | 1.1 | 7.1 | -21.1 | -0.9
CN1CCN(C(=O)C2CCCN(S(=O)(=O)c3ccc(F)cc3)C2)CC1 (configuration not stated) | 74.4* | 0.0 | 1.2 | -5.0 | -10.7 | -3.3
Cc1ccc(C)c(NCC(O)CN2c3ccccc3Sc3ccccc32)c1 (configuration not stated) | 73.4* | -0.1 | 0.5 | 6.4 | 1.1 | 2.9
COc1cc(OC)c(OC)cc1CN1CCN(Cc2ccccc2F)CC1 | 76.9* | -0.2 | 0.1 | -1.6 | 3.0 | 11.9
O=C(CSc1ccc(-c2ccccn2)nn1)c1ccccc1 | 53.0* | -1.9 | 0.5 | -43.7 | 88.0* | 100.3*
SMILES | MITF inh | FBW7 activator | GPR151 ag | TEAD-YAP block | MITF confirm | AS interf ctr | others
c1ccc(CN2CCC(NCc3ccc(-n4ccnc4)cc3)CC2)cc1 | 51.5* | 0.1 | 2.6 | 2.5 | 11.4 | 16.7
Cc1ccc(N2C(=O)C3C(C2=O)C2(CO)C=CC3(C)O2)cc1[N+](=O)[O-] (configuration not stated) | 52.9* | 0.0 | 0.5 | 6.6 | 43.4* | 4.9 | AS interf DR=>6.48
COC(=O)C(C)CN1CCc2ccccc2C1 (configuration not stated) | 47.0 | 0.6 | -1.1 | -1.0 | nt | nt
Cc1ccccc1NC(=O)Cc1nnc(SCc2nc3ccccc3c(=O)[nH]2)n1C | 22.6 | 0.4 | -0.9 | -7.4 | nt | nt
COc1ccc(CC(=O)Nc2cc(C)on2)cc1 | 18.0 | 0.2 | -0.7 | 4.2 | nt | nt
CCN1CCc2c(sc(NC(=S)NC(=O)c3ccn(C)n3)c2C(N)=O)C1 | -4.0 | 0.0 | 0.4 | 2.0 | nt | nt
CCOC(=O)N1CCN(C(=O)C2CCN(Cc3ccc(OC)c(OC)c3)CC2)CC1 | 52.1* | -0.1 | 1.8 | 2.0 | 8.5 | 21.9
COc1cc(Nc2nc(Nc3ccc(C(F)(F)F)cc3)nc3c2ncn3Cc2ccc(C(F)(F)F)cc2)cc(OC)c1OC | -1.6 | 0.1 | 1.0 | 6.1 | nt | nt
CN1CCN(C2CCN(S(=O)(=O)c3ccccc3)CC2)CC1 | 58.8* | 0.2 | -0.4 | 6.2 | 6.3 | 13.6
OCc1cc(Cl)c2c(c1)OCCCO2 | 0.4 | 0.0 | 0.2 | -6.6 | nt | nt
OCCN(Cc1ccccc1)Cc1ccc(C(F)(F)F)cc1 | 52.3* | 0.0 | 2.5 | 1.4 | -2.7 | 0.5
CC(=O)Oc1ccc2nc(-c3ccc4c(c3)C(=O)N(CCC(C)C)C4=O)oc(=O)c2c1 | -6.7 | -0.2 | -1.9 | 3.9 | nt | nt
COc1cc(OC)c(OC)cc1CN1CCN(Cc2ccc(SC)cc2)CC1 | 52.1* | 0.6 | -1.4 | 5.9 | 4.1 | -1.9
COc1ccc(S(=O)(=O)N2CCN(Cc3ccccc3C(F)(F)F)CC2)cc1 | -5.1 | -0.3 | -1.5 | 2.9 | nt | nt
COc1cc2c(cc1OC)C(c1cc3cc4c(cc3[nH]c1=O)OCO4)N(C(=O)C1CC1)CC2 (configuration not stated) | 67.2* | -0.1 | 0.4 | 5.5 | 4.3 | 10.9
COc1ccc(COCC(O)CNCCCN2CCOCC2)cc1OC (configuration not stated) | 53.5* | 0.1 | -0.6 | 9.1 | -6.6 | -2.4
O=C(/C=C/c1ccccc1[N+](=O)[O-])N1CCCC1 | -1.5 | -0.1 | 0.8 | -2.9 | nt | nt
COc1ccc(OC)c(NS(=O)(=O)c2ccc([N+](=O)[O-])cc2)c1 | -3.6 | -0.2 | -0.6 | 3.9 | nt | nt
CC(O)CNC(=O)C1CCN(Cc2ccc(OCc3ccccc3)cc2)CC1 (configuration not stated) | 33.6 | 0.6 | 0.6 | -13.7 | nt | nt
CCOc1cc(CN2CCC(C(=O)NCC3CCCO3)CC2)ccc1O (configuration not stated) | 58.3* | 0.0 | 0.8 | 0.1 | 1.2 | -2.3
Cc1ccc(CN2CCN3C(=O)[C@H](CCCCN)NC(=O)[C@H]3C2)cc1 | -0.5 | -0.1 | -0.7 | -2.2 | nt | nt
OCCN(Cc1ccccc1)Cc1ccccc1F | 61.4* | 0.6 | -0.6 | 5.5 | -2.8 | -9.4
Cc1ccc(OCCCN2CCNCC2)c(Br)c1 | 69.2* | -0.3 | -1.2 | -16.7 | 7.8 | -2.6
CC(C)(C)c1nnc(NC(=O)c2cccnc2Cl)s1 | -9.2 | 0.0 | 1.9 | -2.6 | nt | nt
